# According to publication PMC5540273 (PLoS ONE, 2017):
# Where “and” joins values, the source holds several entries; their conditions need not be identical. Equal values may be shown once. Read-outs that look alike come from different tables or passages of the source.
# Experiments:
# WNK4 = conditions: concentration: 1 μM, replicates: in singlicate; n = 1
# YANK1 = system: T1, YANK1; conditions: concentration: 1 μM, replicates: in singlicate, n = 1
# T1 construct: gene STK32A
# YANK2 = system: T2, YANK2; conditions: concentration: 1 μM, replicates: in singlicate, n = 1
# T2 construct: gene STK32B
# YANK3 = system: T3, YANK3; conditions: concentration: 1 μM, replicates: in singlicate, n = 1
# T3 construct: gene STK32C
# YES = system: T4, YES; conditions: concentration: 1 μM, replicates: in singlicate; n = 1
# T4 construct: gene YES1
# YSK1 = system: T5, YSK1; conditions: concentration: 1 μM, replicates: in singlicate; n = 1
# T5 construct: gene STK25
# YSK4 = system: T6, YSK4; conditions: concentration: 1 μM, replicates: in singlicate, n = 1
# T6 construct: gene MAP3K19
# ZAK = conditions: concentration: 1 μM, replicates: in singlicate, n = 1
# ZAP70 = conditions: concentration: 1 μM, replicates: in singlicate, n = 1
# p38-alpha = system: T7, p38-alpha; conditions: concentration: 1 μM, replicates: in singlicate, n = 1
# T7 construct: gene MAPK14
# p38-beta = system: T8, p38-beta; conditions: concentration: 1 μM, replicates: in singlicate, n = 1
# T8 construct: gene MAPK11
# p38-delta = conditions: concentration: 1 μM, replicates: in singlicate, n = 1
# p38-gamma = system: T9, p38-gamma; conditions: concentration: 1 μM, replicates: in singlicate, n = 1
# T9 construct: gene MAPK12
# 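Also: KINOMEscan kinase panel screen.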
smiles,measurement,setting,value
Fc1cccc(COc2ccc(Nc3ncnc4sc(-c5ccc[nH]5)cc34)cc2Cl)c1 [GW707818],%Inh,WNK4,6%
same,%Inh,YANK1,13%
same,%Inh,YANK2,34%
same,%Inh,YANK3,0%
same,%Inh,YES,1%
same,%Inh,YSK1,0%
same,%Inh,YSK4,8%
same,%Inh,ZAK,0%
same,%Inh,ZAP70,6%
same,%Inh,p38-alpha,44%
same,%Inh,p38-beta,4%
same,%Inh,p38-delta,46%
same,%Inh,p38-gamma,7%
Cc1ccc(O)cc1Nc1cc(C(F)(F)F)nc2ccc(-c3ccncc3)cc12 [GW630823],%Inh,WNK4,0%
same,%Inh,YANK1,0%
same,%Inh,YANK2,0%
same,%Inh,YANK3,0%
same,%Inh,YES,23%
same,%Inh,YSK1,0%
same,%Inh,YSK4,0%
same,%Inh,ZAK,10%
same,%Inh,ZAP70,0%
same,%Inh,p38-alpha,8%
same,%Inh,p38-beta,0%
same,%Inh,p38-delta,7%
same,%Inh,p38-gamma,31%
COc1ccc(Nc2nccc(N3CCC(NC(=O)c4cccc(NC(C)=O)c4)C3)n2)cc1 (centres unmarked) [GSK1379732],%Inh,WNK4,100%
same,%Inh,YANK1,22%
same,%Inh,YANK2,0%
same,%Inh,YANK3,20%
same,%Inh,YES,0%
same,%Inh,YSK1,11%
same,%Inh,YSK4,5%
same,%Inh,ZAK,10%
same,%Inh,ZAP70,0%
same,%Inh,p38-alpha,30%
same,%Inh,p38-beta,0%
same,%Inh,p38-delta,22%
same,%Inh,p38-gamma,7%
COc1ccc(-c2nc3n(c2-c2ccncc2)CCC3)cc1 [SKF-104493],%Inh,WNK4,17%
same,%Inh,YANK1; 1 µM,0% and 10%
same,%Inh,YANK2; 1 µM,13% and 0%
same,%Inh,YANK3; 1 µM,0% and 4%
same,%Inh,YES,0%
same,%Inh,YSK1,0%
same,%Inh,YSK4; 1 µM,0% and 100%
same,%Inh,ZAK; 1 µM,0% and 8%
same,%Inh,ZAP70; 1 µM,0% and 8%
same,%Inh,p38-alpha; 1 µM,80% and 97.8%
same,%Inh,p38-beta; 1 µM,33% and 40%
same,%Inh,p38-delta; 1 µM,5% and 43%
same,%Inh,p38-gamma; 1 µM,21% and 8%
Cn1cc(-c2ccc3c(c2)CCN3C(=O)Cc2cccc(C(F)(F)F)c2)c2c(N)ncnc21 [GSK2606414],%Inh,WNK4,0%
same,%Inh,YANK1,10%
same,%Inh,YANK2,0%
same,%Inh,YANK3,19%
same,%Inh,YES,0%
same,%Inh,YSK1,0%
same,%Inh,YSK4,34%
same,%Inh,ZAK,0%
same,%Inh,ZAP70,0%
same,%Inh,p38-alpha,0%
same,%Inh,p38-beta,0%
same,%Inh,p38-delta,20%
same,%Inh,p38-gamma,2%
FC(F)(F)c1ccc(-c2nn3ncccc3c2-c2ccnc(Nc3cccc(C(F)(F)F)c3)n2)cc1 [GW828205],%Inh,WNK4,0%
same,%Inh,YANK1,0%
same,%Inh,YANK2,0%
same,%Inh,YANK3,0%
same,%Inh,YES,0%
same,%Inh,YSK1,0%
same,%Inh,YSK4,0%
same,%Inh,ZAK,0%
same,%Inh,ZAP70,42%
same,%Inh,p38-alpha,0%
same,%Inh,p38-beta,0%
same,%Inh,p38-delta,3%
same,%Inh,p38-gamma,41%
CC(C)N1CCC(n2cnc(-c3ccc(F)cc3)c2-c2ccnc(N)n2)CC1 [SB-223132],%Inh,WNK4,0%
same,%Inh,YANK1,0%
same,%Inh,YANK2,16%
same,%Inh,YANK3,0%
same,%Inh,YES,0%
same,%Inh,YSK1,0%
same,%Inh,YSK4,0%
same,%Inh,ZAK,8%
same,%Inh,ZAP70,5%
same,%Inh,p38-alpha,96.8%
same,%Inh,p38-beta,23%
same,%Inh,p38-delta,0%
same,%Inh,p38-gamma,60%
Nc1nc(-c2cccnc2)c(-c2ccnc3ccccc23)s1 [GW684083],%Inh,WNK4,39%
same,%Inh,YANK1,20%
same,%Inh,YANK2,18%
same,%Inh,YANK3,0%
same,%Inh,YES,18%
same,%Inh,YSK1,0%
same,%Inh,YSK4,60%
same,%Inh,ZAK,78%
same,%Inh,ZAP70,0%
same,%Inh,p38-alpha,40%
same,%Inh,p38-beta,0%
same,%Inh,p38-delta,27%
same,%Inh,p38-gamma,0%
